Results filed as inconclusive are left out. Active and inactive are the calls of the source. Calls come from the whole dose curve; as a rule, active = well fitted curve in the direction sought with a large enough effect; inconclusive = small, poorly fitted or top-dose-only effect, or another doubt; inactive = no such curve, though single readings can be large; an effect the other way counts as inactive or inconclusive.
Key:
[1] = qHTS for differential inhibitors of proliferation of Plasmodium falciparum line W2 (AID 1883); settings: series mostly up to 28.7 µM;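 note: parasites grown with compound for 72 h before lysis and staining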
[2] = qHTS for differential inhibitors of proliferation of Plasmodium falciparum line HB3 (AID 1886); settings: series mostly up to 28.7 µM;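 note: parasites grown with compound for 72 h before SYBR Green readout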
[3] = target: Ferritin light chain (Equus caballus) (UniProt P02791); experiment: qHTS Validation Assay for Identification of Novel General Anesthetics (AID 2323); settings: horse apoferritin, anesthetic-site fluorescent probe displacement; series mostly up to 76.9 µM
Ferritin light chain (Equus caballus), sequence (P02791 2-175 limits assumed): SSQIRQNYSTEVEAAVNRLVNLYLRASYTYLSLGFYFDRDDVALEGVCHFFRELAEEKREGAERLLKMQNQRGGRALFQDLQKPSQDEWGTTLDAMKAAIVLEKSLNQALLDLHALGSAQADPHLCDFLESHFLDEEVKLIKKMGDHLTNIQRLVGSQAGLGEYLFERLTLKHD
Procedure, shortened: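 Fluorescence at 535 nm (excitation 380 nm) reported loss of 1-AMA binding to horse-spleen apoferritin (10 uM) in PBS with 50% saturated 1-aminoanthracene, after 10 min room-temperature incubation with compound; values from Hill fits of normalized response.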

[4] = target: ATP-dependent DNA helicase Q1 (Homo sapiens) (UniProt P46063); experiment: qHTS Validation Assay for Inhibitors of RecQ-Like Dna Helicase 1 (RECQ1) (AID 2353); settings: recombinant RECQ1 helicase DNA unwinding assay; series mostly up to 25.6 µM
ATP-dependent DNA helicase Q1 (Homo sapiens), sequence (P46063 whole entry, looked up): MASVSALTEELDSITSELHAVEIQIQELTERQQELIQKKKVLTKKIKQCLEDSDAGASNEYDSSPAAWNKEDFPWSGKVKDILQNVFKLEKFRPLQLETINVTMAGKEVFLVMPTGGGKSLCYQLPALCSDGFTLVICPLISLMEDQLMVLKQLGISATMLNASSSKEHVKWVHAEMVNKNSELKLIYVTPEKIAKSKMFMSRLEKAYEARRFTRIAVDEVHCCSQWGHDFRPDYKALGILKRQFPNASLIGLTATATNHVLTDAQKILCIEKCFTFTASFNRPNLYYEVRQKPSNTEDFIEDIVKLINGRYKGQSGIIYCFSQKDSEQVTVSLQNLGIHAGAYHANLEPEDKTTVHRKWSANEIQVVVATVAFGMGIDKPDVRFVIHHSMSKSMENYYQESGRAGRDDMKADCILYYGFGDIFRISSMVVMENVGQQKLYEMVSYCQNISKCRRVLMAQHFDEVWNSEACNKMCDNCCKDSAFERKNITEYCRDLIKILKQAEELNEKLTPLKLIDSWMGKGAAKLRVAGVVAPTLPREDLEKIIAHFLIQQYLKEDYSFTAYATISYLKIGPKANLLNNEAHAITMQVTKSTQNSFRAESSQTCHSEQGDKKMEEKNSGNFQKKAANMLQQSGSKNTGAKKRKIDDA
Procedure, shortened: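 50 nM RECQ1T1 preincubated 15 min with compound in Tris pH 8.0 buffer with MgCl2, DTT, Tween-20 and 2.5 ug/ml poly(dI-dC); started with 200 nM TAMRA/BHQ-2 forked duplex and 2 mM ATP. Unwinding read as fluorescence (525/598 nm), two reads 2 h apart.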

[5] = Validation screen for small molecules that induce DNA re-replication in MCF 10A normal breast cells (AID 463097); settings: MCF 10A cells, DNA re-replication phenotype imaging; series mostly up to 46.1 µM; note: nearly all actives have a fitted effect of over 60% in size
Procedure, shortened: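 Image-based qHTS: normal breast cells are incubated with compound for 48 hr, stained with Hoechst, and scanned for total nuclear fluorescence. Compounds raising the fraction of nuclei with elevated DNA content count as re-replication inducers.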

[6] = Cytometric Cell-Based qHTS for Inhibitors of the mTORC1 Signaling Pathway in MEF (Tsc2-/-, p53-/-) Cells (AID 2660); settings: mTORC1 pathway cytometry; series mostly up to 38.3 µM;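 note: percent of cells above a phospho-rpS6 to PI ratio cutoff in each well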
Procedure, shortened: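 Readout: Alexa-488 phospho-rpS6 (Ser235/236) intensity divided by PI intensity, thresholded against 7.5 nM rapamycin wells and reported as % positive cells. PI cell count served as the viability measure. Compound exposure was 24 hrs at 37 degree Celsius.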

[7] = High Content Imaging Cell-Based qHTS for Inhibitors of the mTORC1 Signaling Pathway in MEF (Tsc2-/-, p53-/-) Cells (AID 2666); settings: at 38.3 µM (top of the series);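 note: percent of cells scored positive for phospho-rpS6 Ser235/236 immunostaining by imaging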
Procedure, shortened: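 Read-out: % positive cells per well, with thresholds from highest- and lowest-signal wells, based on phospho-rpS6 (Ser235/236) intensity normalized to Hoechst nuclear stain. Cells: Tsc2-/-, p53-/- MEFs carrying empty vector; compound 24 hrs, 37 degree Celsius.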

[8] = High Content Imaging Cell-Based qHTS for Inhibitors of the mTORC1 Signaling Pathway in MEF Cells (AID 2667); settings: series mostly up to 38.3 µM;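 note: Tsc2-/- p53-/- MEFs stably re-expressing wild-type Tsc2 exposed 24 h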
Procedure, shortened: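 MEF (Tsc2-/-, p53-/-, WT Tsc2 re-expressed); cpd 24 h, 37 °C; PFA fix; Alexa-488 anti-p-rpS6 Ser235/236, PI, Hoechst; IN Cell imaging; Hoechst/Alexa-488 intensity ratio; % active cells, thresholds set from rapamycin and DMSO wells.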

[9] = target: Ubiquitin carboxyl-terminal hydrolase 2 (Homo sapiens) (UniProt O75604); experiment: qHTS Validation Assay for Inhibitors of Ubiquitin-specific Protease USP2a Using CHOP2 as the Reporter (AID 463106); settings: USP2a cleavage of CHOP2 reporter, enzymatic; series mostly up to 38.3 µM
Ubiquitin carboxyl-terminal hydrolase 2 (Homo sapiens), sequence (O75604 whole entry, looked up): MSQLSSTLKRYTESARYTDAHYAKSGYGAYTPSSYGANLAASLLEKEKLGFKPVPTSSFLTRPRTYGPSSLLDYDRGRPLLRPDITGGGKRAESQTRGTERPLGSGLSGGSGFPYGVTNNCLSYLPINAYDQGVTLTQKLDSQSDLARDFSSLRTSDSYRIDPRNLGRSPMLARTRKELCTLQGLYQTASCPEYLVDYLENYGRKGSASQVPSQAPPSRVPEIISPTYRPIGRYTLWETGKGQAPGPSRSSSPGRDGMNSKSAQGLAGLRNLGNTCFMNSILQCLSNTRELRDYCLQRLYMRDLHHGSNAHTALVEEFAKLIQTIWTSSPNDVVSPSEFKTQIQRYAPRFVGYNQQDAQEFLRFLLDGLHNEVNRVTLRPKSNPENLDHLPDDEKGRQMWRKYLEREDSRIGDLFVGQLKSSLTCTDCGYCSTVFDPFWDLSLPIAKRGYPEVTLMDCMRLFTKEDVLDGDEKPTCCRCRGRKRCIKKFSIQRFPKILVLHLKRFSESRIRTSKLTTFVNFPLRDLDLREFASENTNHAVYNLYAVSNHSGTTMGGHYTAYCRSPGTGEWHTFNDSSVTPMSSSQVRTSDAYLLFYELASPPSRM
Procedure, shortened: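 USP2 core (10nM final) was preincubated with compound for 30min at RT in 20mM Tris-HCl pH 8.0, 2mM CaCl2, 2mM beta-mercaptoethanol, 0.05% CHAPS. Ub-CHOP2 and reporter substrate (25nM each) were added, and fluorescence (Ex 485/Em 531nm) was read after 60min.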

[10] = Cytometry Cell-Based qHTS for Inhibitors of the mTORC1 Signaling Pathway in MEF cells (AID 2668); settings: mTORC1 pathway readout; series mostly up to 38.3 µM;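 note: Tsc2-/- p53-/- mouse embryonic fibroblasts stably re-expressing wild-type Tsc2; percent cells positive for phospho-rpS6 Ser235/236 relative to propidium iodide stain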
Procedure, shortened: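 Tsc2-/-, p53-/- MEFs re-expressing WT Tsc2; cpd 24 hrs, 37 degree Celsius; PFA fix, Alexa-488 p-rpS6 (Ser235/236) Ab 2 hrs RT, PI counterstain; Acumen 488nm scan; p-S6/PI ratio → % positive cells; PI count = viability.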

Measured: outcome

CCNC(=O)[C@H]1O[C@@H](n2cnc3c(N)nc(NCCc4ccc(CCC(=O)O)cc4)nc32)[C@H](O)[C@H]1O
inactive: [1] | [2] | [3] | [4] | [5]

C=CCc1cccc(C=NNC(=O)CN2CCN(Cc3ccccc3)CC2)c1O
inactive: [6] | [7] | [8] | [9]

C[C@H]1O[C@@H](n2cc(F)c(=O)[nH]c2=O)[C@H](O)[C@H]1O
inactive: [6] | [7] | [8] | [10] | [9]

Reference: PubChem BioAssay (NCATS)
